Only some compounds are listed: those with a hit (about 5.9% of all), similar ones and a draw of the others.
NR0B1 inh: inhibits human nuclear receptor DAX1; inhibition, % at 6.75 µM; AID 504766; HEK293 Gal4-DAX1 luciferase reporter, luminescence; 0.99% of 340,000 active; P51843;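 active = inhibition above the mean over all tested compounds plus 3 SD, cut at about 4.2% in these data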;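 note: 0% = DAX1-transfected cells with DMSO and 100% = empty-vector control cells with DMSO; inhibition shows as a rise in luminescence from relieved DAX1 repression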
Target sequence (P51843 207-470 limits assumed): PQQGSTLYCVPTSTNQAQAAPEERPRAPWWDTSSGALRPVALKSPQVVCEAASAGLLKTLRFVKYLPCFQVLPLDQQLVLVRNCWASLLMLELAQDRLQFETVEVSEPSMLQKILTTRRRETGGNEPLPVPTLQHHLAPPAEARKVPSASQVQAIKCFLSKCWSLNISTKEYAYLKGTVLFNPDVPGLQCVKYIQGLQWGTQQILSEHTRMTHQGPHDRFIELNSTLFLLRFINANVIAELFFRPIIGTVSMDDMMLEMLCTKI
GAA850 FXN act: frataxin GAA850 promoter activation | 0.56% of 360,000 active | activation, % at 6 µM | HEK293 lucGAA850 FXN promoter luciferase reporter, 24 h; percent of 10 µM SAHA response;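 active = activation above the average of all compounds screened plus 3 SD, cutoff fixed separately per campaign, cut at about 7.5% in these data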;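 note: 0% = DMSO wells and 100% = 10 µM SAHA wells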
AHR act: human AHR activation. P35869. AHR-responsive luciferase reporter cells, luminescence. activation, % at 5 µM. 2.5% of 320,000 active; in the data active = activation above about 47%;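 note: 0% = vehicle wells and 100% = reference agonist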
HSF1 inh: HSF1 inhibition; activity change, negative = inhibition, % at 7.5 µM (by protocol); 0.77% of 300,000 active; NIH3T3-HGL HSE-luciferase, MG132-induced, luminescence 8 h; active compounds read low; AID 2098;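 active = more than half of replicate wells show activity change below -50%, luminescence cut by over half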;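 note: luciferase reports HSF-1 transcriptional activity via heat shock element; 0% = median of DMSO wells and -100% = zero luminescence signal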
HSF1 activator: increases HSF-1 driven luciferase reporter signal; NIH3T3-HGL HSF-1 luciferase reporter, MG132, 8 h; 100% = twice DMSO control signal; 1.7% of 300,000 active; activation, % at 9 µM;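 active = mean replicate activation of at least 50% with a set share of replicates each reaching 50%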;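 note: 0% = median of the neutral control wells and 100% = twice that signal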
HSP90 refold inh: blocks HSP90-mediated luciferase refolding in reticulocyte lysate. 0.91% of 290,000 active. Rabbit reticulocyte lysate, luciferase refolding luminescence, 3 h. inhibition, % at 5.6 µM;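 active = inhibition above the screen-wide mean plus 3 SD, computed separately per campaign, cut at about 16% in these data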;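 note: 0% = DMSO wells and 100% = 60 µM geldanamycin wells; inhibitors lower the luminescence because luciferase stays unfolded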
Starred values were filed as active, the others as inactive; . = no result given.

SMILES | NR0B1 inh | GAA850 FXN act | AHR act | HSF1 inh | HSF1 activator | HSP90 refold inh
CCN1C[C@@H]2[C@@H]3C(=O)N(C)C(=O)[C@@H]3[C@](C)(C1=O)N2C(=O)c1ccc(Cl)cc1 | 1 | -2 | . | . | . | .
C#CCSc1nnnn1-c1cccc(Cl)c1 | 4.3* | -1 | -2 | -2 | 3 | 0
Brc1ccc(-c2csc(-c3c[nH]c4ccccc34)n2)cc1 | 2 | 1 | 78* | 9 | 24 | -1
CCCN(Cc1ccccc1)C(=S)NC(=O)c1ccccc1[N+](=O)[O-] | 1 | 0 | 1 | -60* | -67 | -1
CCc1ccc(N2CC34C=CC(O3)C(C(=O)OC)C4C2=O)cc1 (stereo unspecified) | 4.4* | 2 | -1 | 2 | 5 | 1
COc1cc(C(=O)O/N=C(\N)c2cccc([N+](=O)[O-])c2)cc(OC)c1OC | 5.1* | -1 | 2 | 3 | 17 | 0
Cc1ccc(NC(=O)c2ccccc2N(C)S(=O)(=O)c2ccccc2)c(C)c1 | -1 | 1 | 13 | 30 | 65* | -4
N#CCOc1ccccc1CNC[C@H]1O[C@@H](n2cnc(C(N)=O)n2)[C@H](O)[C@@H]1O | 3 | 1 | . | . | . | .
O=C(CCNC(=O)c1ccc([N+](=O)[O-])cc1)NCCC1=CCCCC1 | 0 | 2 | 1 | -2 | -10 | .
N#Cc1ccsc1NC(=O)CSc1nnc(-c2ccccc2)o1 | 0 | 3 | 27 | 52 | 56* | 0
CCOC(=O)CNc1ncnc2nc[nH]c12 | 1 | -1 | 0 | 8 | 35 | 7
O=C(Nc1ccc(Cl)cc1F)c1ccccc1Br | 1 | 6 | 9 | 10 | 36 | 6
N#C/C(=C(\O)Cc1ccccc1)c1nc2ccccc2[nH]1 | 2 | -1 | 50* | -8 | 14 | -6
COc1ccc(-c2cc(OC)c3ccccc3n2)cc1 | 2 | 3 | 60* | 5 | 15 | 5
CC1=NN(c2ccccc2)C(=O)/C1=C\c1ccc(Oc2ccc([N+](=O)[O-])cc2[N+](=O)[O-])cc1 | -1 | 3 | 4 | 24 | 26 | 16*
CCCCOc1ccc(C(=O)NCC(=O)NCC(c2ccco2)N2CCCCC2)cc1 (stereo unspecified) | -1 | -1 | 1 | -1 | -15 | .
Clc1ccc2nc(N3CCCCC3)[nH]c2c1 | 1 | 0 | 10 | 19 | 29 | 0
Cn1ncc([N+](=O)[O-])c1C(=O)Nc1ccc(Cl)cc1 | 0 | 0 | 72* | 2 | -11 | -3
O=C(O)CSc1nnc(Cc2cccc3ccccc23)n1-c1cc(C(F)(F)F)cc(C(F)(F)F)c1 | 5.7* | -1 | -3 | -6 | -4 | -4
CN(C)C(=O)COc1ccc(Br)cc1 | 3 | -1 | -2 | 2 | 9 | -2
CNS(=O)(=O)c1cccc(C(=O)OCc2csc(-c3ccccc3)n2)c1 | -2 | -5 | 0 | 34 | 67* | 0
FC(F)(F)c1nnc(-c2ccccc2)nc1Sc1ccc(Cl)cc1 | 1 | 0 | -1 | 35 | 41 | 4
CCC(=O)N1CCc2cc(Br)cc(S(=O)(=O)N3CCC(C(=O)NC(C)C)CC3)c21 | 1 | 2 | 3 | 1 | 11 | 0
O=C1c2cccc3cccc(c23)N1Cc1cccc(F)c1 | 1 | 2 | 1 | 12 | 5 | -1
CCOC(=O)C1CCCN(C(=S)NC(=O)/C=C/c2ccc(F)cc2)C1 (stereo unspecified) | 0 | 1 | -1 | 16 | 7 | -1
SMILES | NR0B1 inh | GAA850 FXN act | AHR act | HSF1 inh | HSF1 activator | HSP90 refold inh
COc1ccc(N(CC(=O)NCCSCc2ccccc2Cl)S(C)(=O)=O)cc1Cl | -2 | 5 | 1 | 2 | 29 | 4
COc1ccc(C(CNC(=O)Nc2ccc(Cl)cc2)N2CCN(C)CC2)cc1 (stereo unspecified) | 0 | 0 | 0 | -1 | 10 | -2
O=C(NC(=S)Nc1ncc(Br)cc1Br)c1cncc(Br)c1 | 2 | 1 | 0 | -7 | -19 | -5
COc1cccc(CN(C)CC(=O)NCc2ccc(F)cc2)c1OC | -1 | 1 | -1 | -2 | 4 | -1
Cn1c(O)c(N=Nc2nc(-c3ccccc3)cs2)c2ccccc21 | 1 | 3 | 54* | -27 | -28 | -1
Cc1cccc(-c2cccc(NC(=O)C3CCCN(C(=O)c4cccnc4)C3)c2)c1 (stereo unspecified) | -1 | 3 | . | 21 | 67* | -5
COc1ccccc1N1CC(C(=O)OCC(=O)Nc2c(C)cccc2C)CC1=O (stereo unspecified) | -1 | 1 | -1 | -6 | 13 | -4
COCCN(C(=O)COC(=O)C1CC(=O)N(c2ccc(C)cc2)C1)c1c(N)n(Cc2ccccc2)c(=O)[nH]c1=O (stereo unspecified) | 1 | 1 | . | . | . | .

Screening data from PubChem.
